Source: PubChem
PD-1 reverse act: activators reversing PD-1 mediated T-cell inhibition, primary screen, luminescence, primary human CD4 T cells, PD-L1 beads; CellTiter-Glo 96 h; activation, % (no concentration beside the values); 29,000 tested, under 10 active; call rule not given here;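 also: 0% = median vehicle wells and 100% = positive control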
NOMO-1 viab: NOMO-1 AML cell viability reduction, primary screen, STK33 inhibitor project, CellTiter-Glo luminescence | NOMO-1 AML viability, 72 h | inhibition, % (no concentration beside the values) | 37,000 tested, 7.5% active | AID 2330, 2010; in the data active = inhibition above about 80%; inconclusive = no clear call, values can overlap the other calls
STK33 inh: STK33 kinase inhibitors, primary screen, biochemical, luminescence, ADP-Glo, MBP substrate; Serine/threonine-protein kinase 33 (Homo sapiens), Q9BYT3; inhibition, % at 12.5 µM; 27,000 tested, 0.44% active; AID 2322, 2010; in the data active = inhibition above about 20%; inconclusive = no clear call, values can overlap the other calls
Target sequence (Q9BYT3 whole entry, looked up): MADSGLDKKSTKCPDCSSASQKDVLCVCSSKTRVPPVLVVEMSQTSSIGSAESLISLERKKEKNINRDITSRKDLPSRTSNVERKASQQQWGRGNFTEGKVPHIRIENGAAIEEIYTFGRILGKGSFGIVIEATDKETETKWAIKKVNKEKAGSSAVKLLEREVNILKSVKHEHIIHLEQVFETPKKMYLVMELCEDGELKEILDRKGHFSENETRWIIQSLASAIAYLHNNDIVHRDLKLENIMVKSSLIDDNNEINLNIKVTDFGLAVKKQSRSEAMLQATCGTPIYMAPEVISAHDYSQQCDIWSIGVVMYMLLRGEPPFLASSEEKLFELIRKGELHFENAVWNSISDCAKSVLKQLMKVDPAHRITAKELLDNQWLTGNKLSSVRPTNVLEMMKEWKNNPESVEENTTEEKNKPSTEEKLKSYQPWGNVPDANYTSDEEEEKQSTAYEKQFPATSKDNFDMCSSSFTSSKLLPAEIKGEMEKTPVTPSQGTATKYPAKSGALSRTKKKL
* marks the source's active call; other numbers are inactive results; ? = inconclusive; . = no result shown. Shown is part of a subset that was picked to be rich in hits.

SMILES	PD-1 reverse act	NOMO-1 viab	STK33 inh
COC(=O)c1c(C)oc2ccc(N(C(=O)c3ccncc3)S(=O)(=O)c3ccc(F)cc3C)cc12	-4	51	-3
COc1ccccc1N(Cc1cc2ccc(C)cc2[nH]c1=O)S(=O)(=O)c1ccccc1	1	108*	2
CC(C)N1CC=C2C(C1)C(c1ccccc1)C(C#N)=C(N)C2(C#N)C#N (stereo not given)	0	47	.
COc1cc2cc(Oc3ccc4ccc(=O)oc4c3)c(=O)oc2cc1OC1OC(COC(=O)CC(C)(O)CC(=O)O)C(O)C(O)C1O (stereo not given)	-1	4	-1
C[C@@H]1CCCCO[C@H](CN(C)S(=O)(=O)c2ccc(Cl)cc2)[C@@H](C)CN([C@H](C)CO)C(=O)c2cc(NS(=O)(=O)c3ccc(Cl)cc3)ccc2O1	.	20	1
Cc1ccc(-c2nc3ccccc3[nH]2)cc1NC(=O)COc1cccc([N+](=O)[O-])c1	-1	19	9
O=C(CSc1nc(O)cc(=O)n1-c1ccccc1)Nc1ccccc1Cl	.	-21	-3
C[C@H](CO)N1C[C@H](C)[C@H](CN(C)Cc2ccc(Oc3ccccc3)cc2)Oc2ccc(NS(=O)(=O)c3ccc(Cl)cc3)cc2CC1=O	1	116*	2
CCc1ccccc1NC(=O)C(C)n1cc([N+](=O)[O-])cn1 (stereo not given)	.	?	-5
CC(C)(C)c1cc(O)c(C(C)(C)C)cc1O	.	114*	0
CC(C)NC(=O)Nc1ccc2c(c1)C(=O)N([C@H](C)CO)C[C@H](C)[C@H](CN(C)Cc1ccc(C(=O)Nc3ccccc3N)cc1)OCCCC[C@@H](C)O2	0	27	.
COC(=O)c1c(NC(=S)NCc2ccco2)sc2c1CCC2	-1	34	-2
O=C1O[C@H](c2ccccc2)[C@H](c2ccccc2)N2[C@H]1[C@@H](C(=O)N1CCCCCCC1)[C@]1(C(=O)Nc3ccc(C#CC4=CCCCC4)cc31)[C@H]2c1ccccc1OCCO	.	.	22*
COC(=O)c1c(NC(=O)CC2Sc3ccccc3NC2=O)sc(C)c1C (stereo not given)	-1	5	1
Cc1noc(C)c1S(=O)(=O)Nc1ccc2c(c1)C(=O)N([C@H](C)CO)C[C@H](C)[C@H](CN(C)Cc1ccc(C(=O)Nc3ccccc3N)cc1)O2	-2	108*	.
C[C@H](CO)N1C[C@H](C)[C@@H](CN(C)Cc2ccncc2)Oc2c(NC(=O)CCCCCC(=O)Nc3ccccc3N)cccc2C1=O	1	15	.
COc1cc(NC(=O)CN(C)S(=O)(=O)c2ccc3ccccc3c2)cc(OC)c1	1	8	2
CC(=O)OC[C@]12[C@H](OC(C)=O)[C@H](OC(C)=O)[C@@H]3[C@@H](OC(C)=O)[C@@]14O[C@@]3(C)COC(=O)c1ncccc1CC[C@H](C)C(=O)O[C@@H]([C@H](O)[C@@H]2OC(=O)c1ccccc1)[C@]4(C)O	-6	117*	-1
CCN1/C(=C/C2=CC(=O)CC(C)(C)C2)Sc2ccccc21	-1	113*	.
Cc1ccc(C(=O)c2coc3ccc(O)cc23)o1	-2	41	.
Cc1ccc(C(O)c2nccc3ccccc23)cc1 (stereo not given)	2	-1	2
C[C@@H]1CN([C@H](C)CO)C(=O)Cc2cc(NS(=O)(=O)c3ccccc3)ccc2O[C@@H]1CN(C)Cc1ccc(C(=O)Nc2ccccc2N)cc1	-1	116*	.
COc1ccc(S(=O)(=O)N(C)C[C@@H]2Oc3c(NC(=O)CCCCCC(=O)Nc4ccccc4N)cccc3C(=O)N([C@@H](C)CO)C[C@@H]2C)cc1	3	61	.
CCN(CC(=O)Nc1cccc(F)c1)S(=O)(=O)c1ccc(C)cc1	0	4	0
CCC(=O)c1ccc2c(c1)N(CC(C)N(C)C)c1ccccc1S2 (stereo not given)	.	84*	-1
SMILES	PD-1 reverse act	NOMO-1 viab	STK33 inh
C(=NCc1ccco1)c1cn(-c2ccccc2)nc1-c1ccccc1	-5	105*	0
O=C(O)C12C3CCC4C5C3C1C5(C(=O)O)C42 (stereo not given)	1	-5	.
Cc1ccc(C(=O)CSc2nnc(-c3ccco3)o2)o1	0	22	-4
C[C@H]1CN([C@@H](C)CO)C(=O)c2cc(NC(=O)C3CCCCC3)ccc2O[C@@H]1CN(C)Cc1ccc(Oc2ccccc2)cc1	-5	21	-1
OC(Cc1cccnc1)(c1ccccc1)c1ccccc1	-1	9	0
C[C@@H]1CN([C@@H](C)CO)C(=O)Cc2cc(NC(=O)Nc3ccc(C(F)(F)F)cc3)ccc2O[C@@H]1CN(C)S(=O)(=O)c1cccs1	-8	111*	1
COc1ccc(C)cc1N(CC(=O)Nc1ccc(I)cc1C)S(C)(=O)=O	1	10	-2
CCn1c(SCc2nc3ccccc3c(=O)[nH]2)nnc1-c1ccccc1F	0	9	2
O=C(O)CCC(=O)OCc1ccccc1	0	19	.
COc1ccc(NC(=O)CSc2nc(C)cc(=O)[nH]2)c(OC)c1	1	0	0
Cc1ccccc1NC(=O)C1CC=CCC1C(=O)O (stereo not given)	.	-13	-1
C[C@@H]1CN([C@@H](C)CO)C(=O)c2cccc(NC(=O)Nc3ccc(C(F)(F)F)cc3)c2O[C@H]1CN(C)Cc1ccc(Cl)c(Cl)c1	-3	107*	.
Cc1ccc(-c2nnc3c4ccccc4c(C)nn23)cc1S(=O)(=O)NCc1cccnc1	-2	53	1
C[C@@H]1CN([C@@H](C)CO)C(=O)c2cccc(NC(=O)c3ccc(-c4nccs4)cc3)c2O[C@H]1CN(C)CC1CCCCC1	-3	109*	.
CCN(CC(=O)Nc1cc([N+](=O)[O-])ccc1C)S(=O)(=O)c1ccc2ccccc2c1	2	9	-3
COc1ccc(-n2c(/C=C/N(C)C)c([N+](=O)[O-])c3ccc(OC(C)=O)c(COC(C)=O)c32)cc1	.	.	-2
C[C@H](CO)N1C[C@H](C)[C@@H](CN(C)Cc2ccc(Cl)c(Cl)c2)Oc2ccc(NC(=O)Cc3cn(C)c4ccccc34)cc2C1=O	-2	61	.
O=C(COc1ccc(Cl)c2cccnc12)Nc1cccc([N+](=O)[O-])c1	3	1	-3
C[C@@H]1CN([C@H](C)CO)C(=O)Cc2cc(NC(=O)Nc3cccc4ccccc34)ccc2O[C@H]1CN(C)Cc1ccc(C(F)(F)F)cc1	.	105*	2
C[C@H]1CN([C@@H](C)CO)C(=O)Cc2cc(NC(=O)Nc3ccccc3)ccc2O[C@H]1CN(C)CC1CCCCC1	0	90*	-2
COC(=O)c1cc2c(C)nn(-c3ccccc3)c2s1	0	9	.
CCOC(=O)c1c(CSc2nc(C)ccc2C#N)oc2ccc(OC(C)=O)cc12	-2	117*	.
O=C(Nc1cccc(Br)c1)c1cccc2c1C(=O)c1ccccc1-2	-1	102*	.
